M1 ag parental – M1 agonist counterscreen hit in parental CHO-K1 cells. Fluo-8 calcium fluorescence; scaled to maximal ATP response, vehicle zero. activation, % at 3 µM. 0.48% of 360,000 active; in the data active = activation above about 15%;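 note: untransfected CHO-K1 host cells lacking M1 receptor as counterscreen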
CHO-K1 Ca antag – counter-screen for M1 antagonists: effect in parental CHO-K1 cells. ATP-induced calcium, Fluo-8 fluorescence. 0.6% of 360,000 active. inhibition, % at 3 µM;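 active = inhibition above a per-plate cutoff, the plate's mean sample inhibition plus 3 SD, cut at about 24% in these data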;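 note: 0% = DMSO plus EC80 ATP and 100% = DMSO alone without ATP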
CHRM1 PAM – potentiates human M1 receptor response to acetylcholine; P11229; CHO-K1 hM1, Fluo-8 calcium fluorescence, ACh EC20; 0% = ACh EC20, 100% = maximal ACh; activation, % at 3 µM; 0.088% of 360,000 active; in the data active = activation above about 19%, passing the limit was not always enough
Target sequence (P11229 whole entry, looked up): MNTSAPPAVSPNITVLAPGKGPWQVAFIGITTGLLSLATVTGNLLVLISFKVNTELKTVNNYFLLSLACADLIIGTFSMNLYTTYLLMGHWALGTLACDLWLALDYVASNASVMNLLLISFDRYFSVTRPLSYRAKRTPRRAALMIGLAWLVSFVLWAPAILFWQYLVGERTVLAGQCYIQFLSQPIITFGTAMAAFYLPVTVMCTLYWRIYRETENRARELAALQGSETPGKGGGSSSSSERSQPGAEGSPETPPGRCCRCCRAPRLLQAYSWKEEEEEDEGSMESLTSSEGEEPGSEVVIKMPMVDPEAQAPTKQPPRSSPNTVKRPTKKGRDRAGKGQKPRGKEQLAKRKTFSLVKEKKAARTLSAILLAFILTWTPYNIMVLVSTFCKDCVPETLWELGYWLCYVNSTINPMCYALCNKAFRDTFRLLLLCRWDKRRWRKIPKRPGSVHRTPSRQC
M1 antag – blocks human M1 muscarinic receptor | P11229 | CHO-K1 hM1, Fluo-8 calcium fluorescence, ACh EC80 antagonist | inhibition, % at 3 µM | 1.3% of 360,000 active;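 active = percent inhibition above its own plate's cutoff, namely the mean of that plate's compound wells plus 3 SD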;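 note: peak over basal fluorescence ratio during 140 s after agonist addition; 0% = ACh EC80 plus DMSO and 100% = DMSO alone without agonist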
CHRM1 agonist – human M1 muscarinic receptor agonism. CHO-K1 hM1, Fluo-8 calcium fluorescence, agonist mode; 0% DMSO, 100% acetylcholine EC100. activation, % at 3 µM. 0.33% of 360,000 active;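 active = activation above the run's mean compound activation plus 3 SD, cut at about 16% in these data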;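 note: peak over basal fluorescence ratio within a 140 s kinetic read after compound addition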
CHO-K1 Ca PAM – M1 PAM counterscreen hit in parental CHO-K1 cells; ATP EC20, Fluo-8 calcium fluorescence; 0% at ATP EC20, 100% at ATP max; activation, % at 3 µM; 0.02% of 360,000 active; AID 602247;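 active = activation above the run cutoff, the mean activation of all test compounds plus 3 SD, cut at about 40% in these data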;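 note: peak over basal fluorescence ratio in a 140 s read after ATP addition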
* hit, by the source's call. Sampled rows, rich in hits. Any-hit rate of the full collection: about 2.3%.

SMILES	M1 ag parental	CHO-K1 Ca antag	CHRM1 PAM	M1 antag	CHRM1 agonist	CHO-K1 Ca PAM
O=C(NN1C(=O)NC2(CCCCC2)C1=O)c1cc2cc(Cl)ccc2o1	0	-19	7	-9	-3	7
O=C(c1ccc2c3c(cccc13)CC2)C1CCCN(Cc2ccncc2)C1 (stereo not given)	6	2	-10	5	-5	-14
CCOC(=O)c1ccc(NC(=S)NCC(O)c2ccccc2)cc1 (stereo not given)	13	12	-14	34*	-3	6
COCCN(C(=O)CSc1nc2ccccc2c(=O)n1C(C)COC)c1c(N)n(Cc2ccccc2)c(=O)[nH]c1=O (stereo not given)	1	4	-22	7	-13	6
OC(COc1ccc(CNCCc2ccccc2F)cc1)CN1CCCCC1 (stereo not given)	0	2	-18	38*	-7	-11
CC(C)c1ccc(/C=C2\SC(=O)N(CC(=O)NC3C=CS(=O)(=O)C3)C2=O)cc1 (stereo not given)	9	12	-15	43*	-1	-5
C=CCc1ccc(OCCCCOc2ccc(C(=O)O)cc2)c(OC)c1	3	5	-5	1	-8	3
COc1cccc(-c2cc3nc(C)c(C)c(N4CCN(C(=O)c5ccoc5)CC4)n3n2)c1	0	-2	1	13	-5	0
CC1(C(=O)Nc2cnc3ccccc3c2)CCN1Cc1ccccc1OC(F)F (stereo not given)	4	-5	-13	16	-3	10
CCc1nc2c(OCc3c(C)noc3C)cccn2c1N(C=O)Cc1ccc(OC)cc1	-1	-10	6	-14	-4	41*
O=C(O)C(c1ccccc1)N1C(=O)c2ccccc2C1=O (stereo not given)	0	-4	24	-30	1	7
COc1ccc(-c2cc(C(=O)Nc3cccc(S(=O)(=O)NCc4ccco4)c3)c3ccccc3n2)cc1OC	7	-8	-13	41*	-1	-4
COc1cccc(CN(C)C(=O)c2ccc(OCC(=O)Nc3cccc(C(F)(F)F)c3)c(OC)c2)c1	12	19	-12	40*	1	-25
COc1ccccc1NC(=O)C(C)N(C)Cc1ccc(Cl)s1 (stereo not given)	0	-16	5	-8	-4	48*
COc1cc(/C=C2\SC(=Nc3ccc(Cl)c(C(=O)O)c3)NC2=O)c(Br)c(Br)c1O	42*	27*	-10	19	51*	-21
CCC(=O)Nc1nc(-c2ccc3c(c2)OCCO3)cs1	1	4	1	-4	-3	1
COc1ccccc1NC(=O)N(C)C[C@H]1Oc2ncc(Br)cc2C(=O)N([C@H](C)CO)C[C@H]1C	1	-9	3	-13	-4	21
CN1CCCC(C#CC(O)(c2ccccc2)c2ccccc2)C1 (stereo not given)	0	-2	-35	99*	-13	3
COc1cccc(C(C)NC(=O)c2ccncc2)c1 (stereo not given)	0	0	6	-16	-1	-5
CCOC(=O)c1cc2sccc2n1CC(=O)Nc1ccc(OC)cc1	0	-8	-1	2	-3	9
Cc1cc(/C=C2\SC(=S)N(Cc3ccco3)C2=O)c(C)n1-c1cccnc1	2	-2	6	7	1	8
Cc1ccsc1C(=O)NNC(=O)Nc1ccc(Cl)c(Cl)c1	0	29*	4	-18	0	-5
CCN=C1SC(CC(=O)Nc2ccc3c(c2)OCO3)C(=O)N1CC (stereo not given)	6	23	-19	28*	1	-3
O=C(NCCCn1ccnc1)c1nc(Cn2cc(Br)cn2)no1	0	-10	8	-12	-3	9
Oc1ccccc1N1CCN(C(=S)Nc2ccc(SC(F)F)cc2)CC1	13	-5	-6	25	2	17
SMILES	M1 ag parental	CHO-K1 Ca antag	CHRM1 PAM	M1 antag	CHRM1 agonist	CHO-K1 Ca PAM
O=C(Nc1ccc(N2CCOCC2)cc1)C1(c2ccc(Cl)cc2)CCC1	8	-16	10	-19	17*	27
CC(C)c1ccc(OCCCCN2CCCCC2)cc1	4	-7	-25	60*	-8	-3
Fc1ccc(-n2nnnc2-c2cnc(-c3cccs3)nc2C(F)(F)F)cc1	5	13	-16	57*	2	15
O=C(CC(O)c1ccncc1)c1ccccc1O (stereo not given)	0	-2	0	-8	-2	-18
Cc1nn(CC(=O)NCCc2ccco2)c(=O)c2nn(-c3ccccc3)c(C)c12	0	-10	5	-6	-4	14
Cc1cc(C)n2nc(S(=O)(=O)N(CC(C)C)CC(C)C)nc2n1	0	25*	-5	6	-4	-8
CCc1cc(=O)oc2cc(OC(C)C(=O)NCC3CCC(C(=O)O)CC3)c(Cl)cc12 (stereo not given)	1	3	-1	-2	-1	7
CCOC(=O)C1CCN(S(=O)(=O)c2cn(C)c(=O)n(C)c2=O)CC1	1	-8	-22	32*	-10	21
CC(C)C(=O)Nc1ccc2c(c1)nc(CCN1CCN(c3ccccc3)CC1)n2C	0	11	-19	45*	-8	-16
Nc1c(C(=O)NCc2ccc3c(c2)OCO3)nnn1CC(=O)Nc1ccc(Br)cc1	1	-2	1	3	-2	11
CCn1c(C)c(C)c2cc(C(=O)NCCN3CCCCCC3)ccc21	1	-17	-7	-4	-13	19
CCN(CC)CC#CCC(C)(c1ccccc1)c1ccccc1	8	-7	-21	72*	-5	20
Cc1csc(NC(=O)c2cc(C)on2)n1	0	-22	9	-12	-3	11
CCCCc1nc(NCCN2CCOCC2)c(C#N)c2c1COC(C)(C)C2	0	25*	13	-20	2	-6
O=S(=O)(Nc1cccc(-n2cnnn2)c1)c1ccccc1C(F)(F)F	3	-7	2	-2	-1	2
NC(=O)c1ccsc1NC(=O)COC(=O)Cc1cccc2ccccc12	9	29*	-10	40*	2	6
CN(C)S(=O)(=O)c1cccc(NC(=O)c2ccc(COc3ccccc3)cc2)c1	18*	30*	-24	39*	-3	-11
Cc1ccc(OCCn2c(=O)sc3ccccc32)cc1	0	-4	-5	-10	-7	11
COc1ccc(C2=NOC(Cn3c(Cc4ccc(Cl)cc4)nc4c3c(=O)n(C)c(=O)n4C)C2)cc1 (stereo not given)	0	4	-9	31*	0	-7
Cc1ccsc1C1C2=C(CCCC2=O)Nc2ncnn21 (stereo not given)	0	31*	-10	9	-1	-4
CCCCNC(=O)N1CCN(c2ccnc3cc(Cl)ccc23)CC1	16*	4	-18	20	-4	7
Cc1cc(F)ccc1NCc1ccc([N+](=O)[O-])cc1	21*	-9	-4	8	-15	2
CCS(=O)(=O)c1ccc2oc(SCC(=O)NC(C)C3CC4CCC3C4)nc2c1 (stereo not given)	2	25*	-3	8	-3	-9

Compound activity from PubChem BioAssay.
